The values below come from PubChem BioAssay (NCI).

Experiment [1] in a line: NCI Yeast Anticancer Drug Screen. Data for the rad50 strain (AID 155).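 Further: 0% = growth of vehicle-only cultures of the same strain.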 Conditions: S. cerevisiae rad50 strain growth inhibition, stronger effect = higher value. A digest of the protocol: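 Inhibition values express reduced yeast growth in compound-treated cultures relative to vehicle-treated controls.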
Experiment [2] is described as follows: NCI Yeast Anticancer Drug Screen. Data for the mec2-1 strain (AID 157). The following applies: S. cerevisiae mec2-1 strain, stronger effect = higher value. The method, boiled down:
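Yeast mec2-1 mutant treated with compound. Readout: growth inhibition vs vehicle controls.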

A short description of experiment [3]: NCI Yeast Anticancer Drug Screen. Data for the sgs1 mgt1 strain (AID 161).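 Further: 0% = growth of cultures given vehicle only.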 The following applies: S. cerevisiae sgs1 mgt1 strain, stronger effect = higher value. A digest of the protocol: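 Genetically altered yeast, compound exposure, growth inhibition relative to vehicle.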
Experiment [4] can be described thus: NCI Yeast Anticancer Drug Screen. Data for the cln2 rad14 strain (AID 165).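 Further: 0% = growth equal to vehicle treated cultures.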 Conditions: S. cerevisiae cln2 rad14 strain, stronger effect = higher value. A digest of the protocol: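 cln2 rad14 yeast strain; compound exposure; growth inhibition read vs vehicle controls.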
Experiment [5] is described as follows: NCI Yeast Anticancer Drug Screen. Data for the bub3 strain (AID 167). Conditions: S. cerevisiae bub3 mutant strain, stronger effect = higher value. A digest of the protocol: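 Steps: expose the mutant yeast strain to compound; grow alongside vehicle-treated cultures; measure growth; express inhibition against the vehicle cultures.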
The nature of experiment [6]: NCI Yeast Anticancer Drug Screen. Data for the mlh1 rad18 strain (AID 175). The following applies: S. cerevisiae mlh1 rad18 strain growth inhibition, stronger effect = higher value. A digest of the protocol: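 Yeast w/ defined DNA-repair lesions; compound exposure; growth vs vehicle controls → % inhibition.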
[7] abbreviates: at 5.0 µM (retest, dose inferred, filed as 0.5).
Where [8] appears, read: at 50.0 µM (retest, dose inferred, filed as 5.0).

SMILES strings stand for the structures. About 79,000 compounds went through this panel and 15% of them were active in at least one assay; those are over-represented in the sample as a whole. Unmarked numbers belong to inactive results. Active and inactive are the calls of the source. No stated cut-off is given here; in the data, active means growth inhibition above about 70%; inactive means the rest.

On to `O=Nc1c2n[nH]c1CCCCCCCCC2`, for which the growth inhibition was 24% in experiment [1] (setting [7]); 99% (active) in experiment [1] (setting [8]); 99.4% (active) in experiment [1] (at 50.0 µM); 45% in experiment [2] (setting [7]); 99% (active) in experiment [2] (setting [8]); 99.4% (active) in experiment [2] (at 50.0 µM). The growth inhibition is 56% in experiment [3] (setting [7]); 99% (active) in experiment [3] (setting [8]); 99.5% (active) in experiment [3] (at 50.0 µM); 23% in experiment [4] (setting [7]); 99% (active) in experiment [4] (setting [8]); 99.5% (active) in experiment [4] (at 50.0 µM). The growth inhibition in experiment [5] (setting [7]) was 37%; in experiment [5] (setting [8]), 99% (active); in experiment [5] (at 50.0 µM), 99.3% (active); in experiment [6] (setting [7]), 75% (active); in experiment [6] (setting [8]), 99% (active); in experiment [6] (at 50.0 µM), 96.8% (active).
Regarding `Nc1cc2c(c[n+](CCCBr)c3ccccc23)c2ccccc12`, the growth inhibition in experiment [1] (setting [7]) was 41%; in experiment [1] (setting [8]) it was 98% (active); in experiment [1] (at 50.0 µM), 66.8%; in experiment [2] (setting [7]), 23%; in experiment [2] (setting [8]), 99% (active); in experiment [2] (at 50.0 µM) it was 64.6%. Also, the growth inhibition in experiment [3] (setting [7]) was 58%; in experiment [3] (setting [8]), 99% (active); in experiment [3] (at 50.0 µM), 68.2%; in experiment [4] (setting [7]), 46%; in experiment [4] (setting [8]), 98% (active); in experiment [4] (at 50.0 µM), 33.1%. Also, the growth inhibition in experiment [5] (setting [7]) is 52%; in experiment [5] (setting [8]), 99% (active); in experiment [5] (at 50.0 µM), 46.5%; in experiment [6] (setting [7]), 24%; in experiment [6] (setting [8]), 98% (active); in experiment [6] (at 50.0 µM), 71.1% (active).
As to `O=C(/C=N/O)Nc1ccc(Cl)c(I)c1`, the growth inhibition in experiment [1] (setting [7]) is -32%; in experiment [1] (setting [8]), 83% (active); in experiment [1] (at 50.0 µM) it was 85.2% (active); in experiment [2] (setting [7]), -15%; in experiment [2] (setting [8]), 87% (active); in experiment [2] (at 50.0 µM), 86.5% (active). Also, the growth inhibition in experiment [3] (setting [7]) is -17%; in experiment [3] (setting [8]) it was 85% (active); in experiment [3] (at 50.0 µM) it was 80.2% (active); in experiment [4] (setting [7]), 5%; in experiment [4] (setting [8]), 88% (active); in experiment [4] (at 50.0 µM), 81.9% (active). In addition, the growth inhibition in experiment [5] (setting [7]) was -9%; in experiment [5] (setting [8]), 93% (active); in experiment [5] (at 50.0 µM) it was 86.8% (active); in experiment [6] (setting [7]), -24%; in experiment [6] (setting [8]), 92% (active); in experiment [6] (at 50.0 µM), 84.6% (active).
Consider `CCOc1ccc2c(c1)[n+]([O-])c(-c1ccc([N+](=O)[O-])cc1)c(N)[n+]2[O-]`, for which the growth inhibition in experiment [1] (setting [7]) is 22%; in experiment [1] (setting [8]), 82% (active); in experiment [1] (at 50.0 µM), 95% (active); in experiment [2] (setting [7]) it was 41%; in experiment [2] (setting [8]), 90% (active); in experiment [2] (at 50.0 µM) it was 80.5% (active). Moreover, the growth inhibition in experiment [3] (setting [7]) is 38%; in experiment [3] (setting [8]), 96% (active); in experiment [3] (at 50.0 µM), 96% (active); in experiment [4] (setting [7]), 21%; in experiment [4] (setting [8]), 76% (active); in experiment [4] (at 50.0 µM), 94.3% (active). For the same molecule, the growth inhibition was 65% in experiment [5] (setting [7]); 94% (active) in experiment [5] (setting [8]); 96% (active) in experiment [5] (at 50.0 µM); 56% in experiment [6] (setting [7]); 93% (active) in experiment [6] (setting [8]); 97.4% (active) in experiment [6] (at 50.0 µM).
For the molecule `O=C(C[n+]1ccccc1Cl)c1ccc(Oc2ccc(C(=O)C[n+]3ccccc3Cl)cc2)cc1`, the growth inhibition in experiment [1] (setting [7]) was -34%; in experiment [1] (setting [8]) it was 0%; in experiment [1] (at 50.0 µM), 90.6% (active); in experiment [2] (setting [7]) it was -5%; in experiment [2] (setting [8]) it was -18%; in experiment [2] (at 50.0 µM), 83.2% (active). In addition, the growth inhibition in experiment [3] (setting [7]) is -11%; in experiment [3] (setting [8]), -11%; in experiment [3] (at 50.0 µM) it was 30.5%; in experiment [4] (setting [7]), -14%; in experiment [4] (setting [8]) it was -15%; in experiment [4] (at 50.0 µM), 91.9% (active). In addition, the growth inhibition is -40% in experiment [5] (setting [7]); -28% in experiment [5] (setting [8]); 89% (active) in experiment [5] (at 50.0 µM); -33% in experiment [6] (setting [7]); -48% in experiment [6] (setting [8]); 80.7% (active) in experiment [6] (at 50.0 µM).
`CCOC(=O)/C(=C\N1C(=O)/C(=C\C(C)=C\c2ccccc2)SC1=S)C(=O)c1ccccc1`: the growth inhibition in experiment [1] (setting [7]) was -8%; in experiment [1] (setting [8]) it was 0%; in experiment [1] (at 50.0 µM), 55%; in experiment [2] (setting [7]), -10%; in experiment [2] (setting [8]), 22%; in experiment [2] (at 50.0 µM), 58%. For the same molecule, the growth inhibition in experiment [3] (setting [7]) is -3%; in experiment [3] (setting [8]) it was 14%; in experiment [3] (at 50.0 µM) it was 52.5%; in experiment [4] (setting [7]), -18%; in experiment [4] (setting [8]), 2%; in experiment [4] (at 50.0 µM) it was 57%. The growth inhibition in experiment [5] (setting [7]) is -8%; in experiment [5] (setting [8]) it was 39%; in experiment [5] (at 50.0 µM), 70.2% (active); in experiment [6] (setting [7]), -2%; in experiment [6] (setting [8]) it was 20%; in experiment [6] (at 50.0 µM), 77% (active).
On to `CC(=O)c1cccc([N+](=O)[O-])c1`, for which the growth inhibition was -2% in experiment [1] (setting [7]); 5% in experiment [1] (setting [8]); 27.4% in experiment [1] (at 50.0 µM); -2% in experiment [2] (setting [7]); 2% in experiment [2] (setting [8]); -9.25% in experiment [2] (at 50.0 µM). Further, the growth inhibition is -1% in experiment [3] (setting [7]); 2% in experiment [3] (setting [8]); 24.4% in experiment [3] (at 50.0 µM); -1% in experiment [4] (setting [7]); -2% in experiment [4] (setting [8]); 44.9% in experiment [4] (at 50.0 µM). Further, the growth inhibition in experiment [5] (setting [7]) was 1%; in experiment [5] (setting [8]), 7%; in experiment [5] (at 50.0 µM) it was 9.25%; in experiment [6] (setting [7]) it was -3%; in experiment [6] (setting [8]), 3%; in experiment [6] (at 50.0 µM) it was 9%.
Consider `O=[N+]([O-])c1ccc2nc(Nc3ccccc3)c(Nc3ccccc3)nc2c1`, for which the growth inhibition in experiment [1] (setting [7]) is -18%; in experiment [1] (setting [8]), 91% (active); in experiment [1] (at 50.0 µM), 74.1% (active); in experiment [2] (setting [7]), 1%; in experiment [2] (setting [8]), 95% (active); in experiment [2] (at 50.0 µM) it was 77.8% (active). Moreover, the growth inhibition in experiment [3] (setting [7]) is -1%; in experiment [3] (setting [8]) it was 93% (active); in experiment [3] (at 50.0 µM), 63.9%; in experiment [4] (setting [7]), 24%; in experiment [4] (setting [8]), 93% (active); in experiment [4] (at 50.0 µM) it was 70.5% (active). Moreover, the growth inhibition in experiment [5] (setting [7]) is 15%; in experiment [5] (setting [8]), 93% (active); in experiment [5] (at 50.0 µM), 72.2% (active); in experiment [6] (setting [7]), -6%; in experiment [6] (setting [8]), 93% (active); in experiment [6] (at 50.0 µM), 73% (active).
Take `N#CC1(C#N)C(C#N)(C#N)C12CCCCCC2`: the growth inhibition in experiment [1] (setting [7]) is 38%; in experiment [1] (setting [8]), 97% (active); in experiment [1] (at 50.0 µM), 98.9% (active); in experiment [2] (setting [7]), 32%; in experiment [2] (setting [8]), 98% (active); in experiment [2] (at 50.0 µM), 99.3% (active). Also, the growth inhibition was 39% in experiment [3] (setting [7]); 99% (active) in experiment [3] (setting [8]); 99.5% (active) in experiment [3] (at 50.0 µM); 13% in experiment [4] (setting [7]); 95% (active) in experiment [4] (setting [8]); 98.7% (active) in experiment [4] (at 50.0 µM). The growth inhibition in experiment [5] (setting [7]) is 39%; in experiment [5] (setting [8]), 83% (active); in experiment [5] (at 50.0 µM), 99% (active); in experiment [6] (setting [7]), 52%; in experiment [6] (setting [8]), 98% (active); in experiment [6] (at 50.0 µM) it was 99.2% (active).
Take `CCCc1nc2c(nc1C)C(=O)C=CC2=O`: the growth inhibition in experiment [1] (setting [7]) is -101%; in experiment [1] (setting [8]), 96% (active); in experiment [1] (at 50.0 µM), 96.5% (active); in experiment [2] (setting [7]) it was -37%; in experiment [2] (setting [8]), 99% (active); in experiment [2] (at 50.0 µM), 97.5% (active). Moreover, the growth inhibition in experiment [3] (setting [7]) is -46%; in experiment [3] (setting [8]), 95% (active); in experiment [3] (at 50.0 µM), 81.6% (active); in experiment [4] (setting [7]), -44%; in experiment [4] (setting [8]), 97% (active); in experiment [4] (at 50.0 µM), 86.5% (active). Also, the growth inhibition was -53% in experiment [5] (setting [7]); 96% (active) in experiment [5] (setting [8]); 97.1% (active) in experiment [5] (at 50.0 µM); -80% in experiment [6] (setting [7]); 96% (active) in experiment [6] (setting [8]); 98.3% (active) in experiment [6] (at 50.0 µM).
